Hits are enriched below; roughly 4% of the tested compounds scored in any of these assays.
esBAF inh = Bmi1 luciferase reporter increase in mESCs, primary screen, esBAF inhibitor project, mouse ES cells, Bmi1 luciferase knock-in, single point; 24 h; 100% = twice the neutral-well signal; reporter increase, % at 12.5 µM; actives 2% (n = 350,000); in the data active = activation above about 40%; inconclusive = no clear call, values can overlap the other calls;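 note: 0% = median of the plate's neutral control wells and 100% = double that signal; a rise in the Bmi1 reporter signal indicates esBAF inhibition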
MITF TRPM1 HTS = activators of MITF-driven TRPM1 promoter reporter, primary screen, cell-based, SK-MEL-5, luciferase, single point | SK-MEL-5 TRPM1-promoter luciferase, 24 h; % of positive control, neutral wells = 0 | activation, % at 12.5 µM | actives 0.75% (n = 300,000) | AID 588334, 2011;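 active = mean activation of at least 80% with every replicate also reaching 80%; inconclusive = mean reaches 80% but some replicate falls short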;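 note: 0% = neutral control wells and 100% = parthenolide positive control wells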
MITF TRPM1 inh = inhibitors of MITF-dependent TRPM1 promoter reporter, primary screen, cell-based, SK-MEL-5, single point, luciferase; SK-MEL-5 TRPM1 promoter luciferase, 24 h; inhibition, % at 12.5 µM; actives 0.83% (n = 330,000); AID 488899, 2010;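 active = mean inhibition across replicates of 60% or more, whatever share of single replicates reaches that level; inconclusive = some that reach 60%, reason not given; inactive = mean inhibition across replicates below 60%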
Wnt act = Wnt/beta-catenin pathway activators, primary screen, cell-based, plate reader, single point; actives 1.2% (n = 300,000); AID 743398, 2014; activation, % at 9.35 µM; Wnt/beta-catenin reporter cell assay, activator; in the data active = activation above about 30%, passing the limit was not always enough; inconclusive = no clear call, values can overlap the other calls;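 note: 0% = neutral control wells and 100% = positive control wells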
PAX8 inh HTS = inhibitors of PAX8-driven TPO luciferase reporter, primary screen, RMG-I cells, single concentration; SteadyGlo, 24 h; actives 1.2% (n = 360,000); inhibition, % at 12.6 µM;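 active = mean replicate inhibition at least 60% with every replicate also reaching 60%; inconclusive = only one of the two criteria is met; inactive = mean below 60% and not all replicates reaching 60%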;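 note: luciferase light reporting Pax8 driven TPO promoter activity; plate controls were median of neutral control wells for no effect and mitoxantrone controls for full effect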
EWS-Fli block = EWS/Fli-driven NR0B1 reporter inhibitors, primary screen, A673 cells, NR0B1 luciferase, luminescence, MLPCN library. actives 0.67% (n = 350,000). viability-normalised. inhibition, % at 12.6 µM. AID 651661, 2012;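 active = mean inhibition of at least 50% after viability correction, with every replicate also passing that limit; inconclusive = mean reaches 50% but only one of two replicates passes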;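 note: firefly luciferase signal divided by Alamar Blue viability fluorescence both relative to DMSO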
* hit, by the source's call; ? = inconclusive; / = not tested or not shown.

SMILES	esBAF inh	MITF TRPM1 HTS	MITF TRPM1 inh	Wnt act	PAX8 inh HTS	EWS-Fli block
COc1ccc(S(=O)(=O)N(C)C[C@@H]2OCCCC[C@@H](C)Oc3ccc(NC(=O)Nc4ccc(C(F)(F)F)cc4)cc3C(=O)N([C@@H](C)CO)C[C@@H]2C)cc1	9	/	/	/	24	-3
CC(C)C[C@@H](CN1CCCC1CN1C(=S)NC[C@@H]1Cc1ccc(O)cc1)N1C[C@H](Cc2ccc(O)cc2)N(CCc2ccccc2)C1=S (stereo partly drawn)	12	-33	35	-7	71*	7
O=C(Nc1ccccn1)c1ccc(Cl)s1	/	161*	-151	16	-143	-77
Nc1nc2ccccc2n1/N=C/c1ccc(-c2ccccc2)o1	?	/	-115	53*	-73	/
COc1cccc(C(=O)NC(=S)Nc2ccc(N(C)C)cc2)c1	61*	?	-88	17	-155	-25
O=C(Nc1nc2cc3c(cc2s1)OCCO3)c1ccncc1	/	62	-60	17	-136	-48
Cc1noc(C)c1NC(=O)Nc1ccc2c(c1)C(=O)N([C@H](C)CO)C[C@H](C)[C@@H](CN(C)Cc1ccc3c(c1)OCO3)O2	7	/	/	/	-8	7
COC(=O)[C@H]1[C@H](CO)[C@H]2Cn3c(ccc(-c4cccc(F)c4)c3=O)[C@H]2N1S(C)(=O)=O	-1	/	/	/	/	3
CCOCCCNC(=O)c1ccc(/C=C2\Oc3ccccc3N(C)C2=O)cc1	72*	20	-20	2	-75	-17
O=C(Cc1ccccc1)N/N=C/c1ccc([N+](=O)[O-])s1	16	-69	68*	/	/	/
O=C(Oc1ccc(-c2ccccc2)cc1)N1CCOCC1	62*	86*	-93	/	/	/
CCN(CC)S(=O)(=O)c1ccc(O)c(NC(=O)COc2ccc(S(=O)(=O)N3CCOCC3)cc2)c1	-5	5	-1	44*	-4	3
Nc1cccc(C#Cc2ccc3c(=O)c4ccccc4oc3c2)c1	53*	132*	-136	-2	-207	-49
CC(C)Cc1cc(C(=O)Nc2c(F)cc(F)cc2Br)no1	11	36	-28	-3	-10	-2
C[C@@H]1CN([C@@H](C)CO)C(=O)c2cc(NC(=O)Nc3cccc4ccccc34)ccc2O[C@H]1CN(C)Cc1ccc(-c2ccccc2)cc1	-2	/	/	/	/	2
COc1ccc(-c2ccc3c(c2)[C@H]2[C@H](CCN2C(=O)C2CCCCC2)[C@H](CO)N3C)cc1	1	/	/	/	23	2
Cc1cccc(C(=O)NNS(=O)(=O)c2ccc(F)cc2)c1	42*	/	-1	0	10	2
Nc1c(C(=O)Nc2ccc3c(c2)OCCO3)nnn1Cc1ccc(F)cc1	96*	116*	-114	26	-184	-105
CC1CCN(C(=O)CSc2nc3ccccc3[nH]2)CC1	51*	?	-86	20	/	-48
COC(=O)C[C@@H]1C[C@@H]2c3cc(NC(=O)Nc4ccc(C(F)(F)F)cc4)ccc3O[C@@H]2[C@H](CO)O1	-8	/	/	/	-9	-7
CCOc1ccccc1N(CC(=O)Nc1ccc(S(=O)(=O)N2CCOCC2)cc1)S(=O)(=O)c1ccc(Cl)cc1	/	12	-12	-1	62*	-6
COc1ccc2c3c(n(C)c2c1)[C@H](CO)N(Cc1ccncc1)CC31CN(C(=O)C2CC2)C1	/	/	/	/	-5	-3
COc1ccc(-c2cnc3c(NC=O)cc(-c4ccccc4)cn23)cc1OC	-39	/	/	-6	33	46
COc1ccc2c3c(n(C)c2c1)[C@@H](CO)N(Cc1ccncc1)CC31CN(C(=O)C2CCCC2)C1	/	/	/	/	17	3
Cc1c(C(=O)NC2CCOC2)oc2c(F)cccc12 (stereo not drawn)	70*	?	-79	1	-229	-107
SMILES	esBAF inh	MITF TRPM1 HTS	MITF TRPM1 inh	Wnt act	PAX8 inh HTS	EWS-Fli block
CCOc1ccc(OCc2ccc(C(=O)Nc3ccc(Cl)cn3)o2)cc1	11	16	-13	4	/	-32
CC[N+](C)(CC)CCC/C(=N/O)C(O)(c1ccccc1)c1ccccc1	/	/	/	33*	8	-8
CO[C@@H]1CC[C@H]2CCN(C)C(=O)C[C@@H](c3ccccc3)CN(C)C(=O)c3cccc(C#N)c3OC[C@H]1O2	1	/	/	/	24	0
Cc1noc(C)c1NC(=O)Nc1ccc2c(c1)CC(=O)N([C@@H](C)CO)C[C@@H](C)[C@@H](CN(C)Cc1ccc(Oc3ccccc3)cc1)O2	2	/	/	/	-25	-3
C[C@@H]1CCCCO[C@@H](CN(C)S(=O)(=O)c2ccc(F)cc2)[C@H](C)CN([C@H](C)CO)C(=O)c2cc(NS(=O)(=O)c3ccc(Cl)cc3)ccc2O1	-7	/	/	/	86*	16
O=C(C[C@@H]1CC[C@H]2[C@@H](COC[C@H](O)CN2Cc2ccc(Cl)cc2)O1)NCc1cccc(F)c1	-6	/	/	/	/	/
Cc1ccc(S(=O)(=O)Nc2ccc3c(c2)C(=O)N([C@H](C)CO)C[C@@H](C)[C@H](CN(C)C(=O)Nc2ccc(F)cc2)OCCCC[C@H](C)O3)cc1	-4	/	/	/	?	-7
C[C@@H]1CN([C@H](C)CO)S(=O)(=O)c2ccc(-c3ccncc3)cc2O[C@H]1CN(C)C(=O)c1cccc(F)c1	8	/	/	/	13	5
C[C@@H]1CN([C@@H](C)CO)C(=O)c2cc(NS(=O)(=O)c3ccccc3)ccc2O[C@@H](C)CCCCO[C@H]1CN(C)C(=O)Nc1ccc(C(F)(F)F)cc1	/	/	/	/	-14	-7
CCCN(C)C[C@@H]1Oc2cc(C#CCC(C)C)ccc2S(=O)(=O)N([C@@H](C)CO)C[C@@H]1C	-1	/	/	/	/	19
COc1ccc(OC)c(NC(=O)c2nc(S(=O)(=O)Cc3ccccc3)ncc2Cl)c1	-72	-94	95*	-21	53	/
O=C(C[C@@H]1CC[C@@H](NC(=O)CN2CCOCC2)[C@H](CO)O1)NCCc1ccccc1	1	/	/	/	-6	-9
COC(=O)c1cccc(NC(=S)Nc2ccc(Cl)c(Cl)c2)c1	/	/	3	13	-2	-14
COc1cc(-c2noc(C)c2C#Cc2ccc(N)cc2)cc(OC)c1OC	1	-20	20	-16	75*	?
COc1ccc(OC)c(-c2nnc3n2N=C(c2ccc(OC)c(OC)c2)CS3)c1	-5	-48	50	-20	53	56*
CCCC(=O)NC(c1ccc2c(c1)OCO2)c1cc(Cl)c2cccnc2c1O (stereo not drawn)	/	-27	31	/	/	/
COCC#Cc1ccc2c(c1)O[C@@H](CN(C)S(=O)(=O)c1ccc(F)cc1)[C@H](C)CN([C@@H](C)CO)S2(=O)=O	-8	/	/	/	/	-5
Nc1c(C(=O)Nc2ccccc2)sc2nc(-c3cccnc3)ccc12	/	/	/	8	-13	2
